Assay results: PubChem BioAssay (NCATS)
Inconclusive results are not listed. Unmarked numbers belong to inactive results. Some of the results follow. Where a call stands in place of a potency, no number is given. The source made the active and inactive calls. Calls follow the shape of the dose curve; as a rule, active = well fitted curve in the direction sought with a large enough effect; inconclusive = small, poorly fitted or top-dose-only effect, or another doubt; inactive = no such curve, though single readings can be large; an effect the other way counts as inactive or inconclusive.

Tests used:
[1] = molecular target: Rap guanine nucleotide exchange factor 3 (Homo sapiens) (UniProt O95398); test: Confirmatory qHTS for antagonist of cAMP-regulated guanine nucleotide exchange factor 3 (EPAC1) (AID 1645880); details: EPAC1 Rap1B-BODIPY-GDP exchange, fluorescence; activity, negative = inhibition: at 115 µM (top of the series); also: nearly all actives have a fitted effect of over 55% in size; also: potency is read from the fitted curve at half-maximal effect
Rap guanine nucleotide exchange factor 3 (Homo sapiens), sequence (O95398 whole entry, looked up): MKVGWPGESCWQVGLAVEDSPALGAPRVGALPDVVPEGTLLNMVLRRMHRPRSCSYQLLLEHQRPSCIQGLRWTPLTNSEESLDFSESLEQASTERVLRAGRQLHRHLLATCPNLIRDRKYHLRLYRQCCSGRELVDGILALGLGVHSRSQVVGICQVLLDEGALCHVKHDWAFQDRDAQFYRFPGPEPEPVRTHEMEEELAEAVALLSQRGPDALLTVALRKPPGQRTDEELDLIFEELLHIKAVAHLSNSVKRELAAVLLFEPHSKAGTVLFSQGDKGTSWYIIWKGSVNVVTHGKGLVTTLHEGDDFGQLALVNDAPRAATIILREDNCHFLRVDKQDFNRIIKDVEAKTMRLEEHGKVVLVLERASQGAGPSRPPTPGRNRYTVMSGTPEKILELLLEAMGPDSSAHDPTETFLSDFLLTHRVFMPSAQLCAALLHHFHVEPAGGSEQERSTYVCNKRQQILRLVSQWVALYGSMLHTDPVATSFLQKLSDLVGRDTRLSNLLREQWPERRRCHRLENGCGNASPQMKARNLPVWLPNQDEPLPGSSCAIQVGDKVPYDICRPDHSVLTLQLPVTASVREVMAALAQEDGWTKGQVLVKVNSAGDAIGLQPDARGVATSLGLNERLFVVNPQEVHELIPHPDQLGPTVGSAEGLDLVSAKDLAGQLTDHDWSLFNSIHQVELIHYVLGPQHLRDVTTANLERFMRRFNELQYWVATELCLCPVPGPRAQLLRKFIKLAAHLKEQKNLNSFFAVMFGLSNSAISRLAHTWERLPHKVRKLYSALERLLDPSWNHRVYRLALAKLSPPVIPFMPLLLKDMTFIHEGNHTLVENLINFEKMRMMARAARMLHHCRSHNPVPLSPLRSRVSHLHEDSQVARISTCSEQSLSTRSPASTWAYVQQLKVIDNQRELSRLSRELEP
Summary of the method: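 Released BODIPY-GDP fluoresces less than Rap1-bound BODIPY-GDP; the signal is followed at 480/540 nm at 5-min intervals over 30 min, after 5 min at room temperature. Reactions contain 100 nM EPAC1, 250 nM RAP1B-BODIPY-GDP and 50 uM GDP; results are normalized to ATA and DMSO.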

[2] = molecular target: Rap guanine nucleotide exchange factor 3 (Homo sapiens) (UniProt O95398); test: Confirmatory qHTS for agonist of cAMP-regulated guanine nucleotide exchange factor 3 (EPAC1) (AID 1645881); also: nearly all actives have a fitted effect of over 75% in size; also: potency is read from the fitted curve at half-maximal effect;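 as to activation: EPAC1 catalysed release of BODIPY-GDP from Rap1B seen as fluorescence loss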
[3] = molecular target: Rap guanine nucleotide exchange factor 4 (Homo sapiens) (UniProt Q8WZA2); test: Confirmatory qHTS for agonist of cAMP-regulated guanine nucleotide exchange factor 4 (EPAC2) (AID 1645884);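 also: nucleotide exchange releases bodipy-GDP from Rap1 and this lowers its fluorescence; nearly all actives have a fitted effect of over 65% in size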; also: potency is read from the fitted curve at half-maximal effect
Rap guanine nucleotide exchange factor 4 (Homo sapiens), sequence (Q8WZA2 whole entry, looked up): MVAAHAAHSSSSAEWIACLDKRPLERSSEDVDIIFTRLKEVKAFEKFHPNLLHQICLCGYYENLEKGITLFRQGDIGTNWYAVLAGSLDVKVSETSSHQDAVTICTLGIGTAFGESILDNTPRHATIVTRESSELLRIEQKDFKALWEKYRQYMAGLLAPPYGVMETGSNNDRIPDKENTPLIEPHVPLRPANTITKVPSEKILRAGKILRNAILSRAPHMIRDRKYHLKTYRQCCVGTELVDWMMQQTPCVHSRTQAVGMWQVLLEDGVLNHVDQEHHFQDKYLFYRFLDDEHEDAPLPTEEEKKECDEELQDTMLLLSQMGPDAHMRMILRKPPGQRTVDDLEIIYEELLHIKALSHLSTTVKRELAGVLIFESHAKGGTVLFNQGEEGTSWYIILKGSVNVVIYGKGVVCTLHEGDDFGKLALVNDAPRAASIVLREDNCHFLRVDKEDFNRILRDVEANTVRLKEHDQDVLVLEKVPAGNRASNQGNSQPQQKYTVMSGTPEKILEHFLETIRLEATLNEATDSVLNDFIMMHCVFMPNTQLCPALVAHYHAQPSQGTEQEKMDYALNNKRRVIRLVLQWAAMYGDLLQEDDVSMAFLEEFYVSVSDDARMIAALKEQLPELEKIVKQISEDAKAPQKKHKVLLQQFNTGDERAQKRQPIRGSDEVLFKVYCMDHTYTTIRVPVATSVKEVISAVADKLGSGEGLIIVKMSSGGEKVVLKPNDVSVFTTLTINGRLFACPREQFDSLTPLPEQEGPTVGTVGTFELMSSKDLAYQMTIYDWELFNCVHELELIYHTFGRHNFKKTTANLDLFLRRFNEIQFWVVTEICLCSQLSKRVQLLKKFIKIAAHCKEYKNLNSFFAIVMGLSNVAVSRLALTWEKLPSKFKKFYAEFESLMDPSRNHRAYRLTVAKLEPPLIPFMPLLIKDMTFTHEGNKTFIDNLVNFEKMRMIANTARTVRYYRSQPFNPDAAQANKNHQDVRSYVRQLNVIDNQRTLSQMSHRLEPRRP

[4] = molecular target: Rap guanine nucleotide exchange factor 4 (Homo sapiens) (UniProt Q8WZA2); test: Confirmatory qHTS for antagonist of cAMP-regulated guanine nucleotide exchange factor 4 (EPAC2) (AID 1645885); also: nearly all actives have a fitted effect of over 25% in size; also: potency is read from the fitted curve at half-maximal effect
[5] = molecular target: Rap guanine nucleotide exchange factor 3 (Homo sapiens) (UniProt O95398); test: Counterscreen qHTS for agonist of cAMP-regulated guanine nucleotide exchange factor 3 (EPAC1) (AID 1645889); also: nearly all actives have a fitted effect of over 40% in size; also: potency is read from the fitted curve at half-maximal effect
Summary of the method: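 Measured: fluorescence of BODIPY-GDP bound to Rap1B, which falls as exchange proceeds. Conditions include 50 uM competing GDP, 5 and 30 min reads, and a later cAMP challenge for antagonist detection.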

[6] = molecular target: Tumor susceptibility gene 101 protein (Homo sapiens) (UniProt Q99816); test: qHTS Assay for Iinhibitors of HIV-1 Budding by Blocking the Interaction of PTAP/TSG101: Hit Validation (AID 651600); also: nearly all actives have a fitted effect of over 70% in size
Tumor susceptibility gene 101 protein (Homo sapiens), sequence (Q99816 whole entry, looked up, the tested form may be a part): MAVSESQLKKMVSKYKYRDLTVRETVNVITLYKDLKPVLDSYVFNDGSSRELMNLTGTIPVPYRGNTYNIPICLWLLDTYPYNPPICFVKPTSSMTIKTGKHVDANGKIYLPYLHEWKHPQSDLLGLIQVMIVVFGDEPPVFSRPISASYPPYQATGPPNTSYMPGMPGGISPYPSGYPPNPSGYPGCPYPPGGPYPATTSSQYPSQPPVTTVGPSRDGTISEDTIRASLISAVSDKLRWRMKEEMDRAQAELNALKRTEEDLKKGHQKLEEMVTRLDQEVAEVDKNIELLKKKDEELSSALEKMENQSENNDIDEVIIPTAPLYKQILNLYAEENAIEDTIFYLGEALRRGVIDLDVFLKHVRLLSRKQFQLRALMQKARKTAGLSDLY
Summary of the method: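 Tsg101 binding domain 10 uM + FITC-PTAP peptide 50 nM (final), 10 mM HEPES pH 7.5/0.15 M NaCl/0.01% Tween 20/3 mM EDTA/0.1 mM TCEP; 20 min RT; FP read, FITC filters.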

[7] = molecular target: Vitamin D3 receptor (Homo sapiens) (UniProt P11473); test: qHTS for Inhibitors of the vitamin D receptor (VDR): Hit Validation in Primary Screen (AID 602199); details: VDR-coactivator inhibition assay, qHTS confirmation; also: potency is read from the fitted curve at half-maximal effect
Vitamin D3 receptor (Homo sapiens), sequence (P11473 whole entry, looked up, the tested form may be a part): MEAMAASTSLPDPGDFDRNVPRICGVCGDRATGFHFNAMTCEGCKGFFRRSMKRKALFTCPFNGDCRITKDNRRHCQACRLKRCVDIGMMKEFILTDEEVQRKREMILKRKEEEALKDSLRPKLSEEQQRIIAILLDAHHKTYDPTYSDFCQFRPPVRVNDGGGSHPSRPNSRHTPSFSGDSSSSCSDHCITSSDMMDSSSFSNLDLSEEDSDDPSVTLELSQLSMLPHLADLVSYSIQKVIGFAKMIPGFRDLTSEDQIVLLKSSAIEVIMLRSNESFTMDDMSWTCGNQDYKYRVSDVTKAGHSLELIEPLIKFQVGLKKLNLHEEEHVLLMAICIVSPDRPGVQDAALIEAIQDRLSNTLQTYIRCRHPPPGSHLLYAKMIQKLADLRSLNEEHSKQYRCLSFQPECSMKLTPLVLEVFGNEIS
Summary of the method: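 Fluorescence polarization assay of VDR binding to Alexa 647-labelled SRC2-3 coactivator peptide: 800nM VDR with 5uM LG19078 agonist, compounds, 2 h at room temperature, read Ex 620 nm/Em 688 nm.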

[8] = molecular target: Vitamin D3 receptor (Homo sapiens) (UniProt P11473); test: qHTS for Inhibitors of the vitamin D receptor (VDR): Hit Validation using a Beta-Lactamase Assay (AID 602202)
Summary of the method: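 Stably transfected HEK293 cells express a VDR–GAL4 DNA-binding-domain fusion driving a UAS beta-lactamase reporter, stimulated by agonist LG190178. Compounds were added 4 h after plating and incubated 18 h. A FRET beta-lactam substrate was then added for 2 h and cleaved substrate emission read at 447 nm.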

[9] = qHTS for Inhibitors of the vitamin D receptor (VDR): Hit Validation using a Cytotoxicity Assay (AID 602204); also: nearly all actives have a fitted effect of over 75% in size
Summary of the method: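 ATP luminescence, 30 min post-reagent. Exposure: 18 h. Seeding: 20,000 cells/well, 4 h prior to compound. Controls: cycloheximide, DMSO.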

**Q.** Which results are given for `C/C=C/C(=O)Nc1cccc(C2=NOC3(C2)C[C@@H](C(N)=O)N(C(=O)/C(C)=C/C)C3)c1` (some centres undefined)?
**A.** Potency [1]: inactive; Potency [2]: inactive; Potency [3]: inactive; Potency [4]: inactive; Potency [5]: inactive

**Q.** What does the source list for `N#Cc1c(Nc2ccccc2)sc(C(=O)c2ccccc2)c1N`?
**A.** Potency [1]: inactive; Potency [2]: inactive; activation [3]: 9.46% [at 17.1 µM, percent relative to cAMP agonist control]; Potency [4]: inactive; activation [5]: 19.9% [at 30.8 µM]

**Q.** Which Potency [1] does the source give for `Cc1ccc2oc(=O)c(/C=C(\O)c3cccs3)nc2c1` here?
**A.** inactive

**Q.** What about the Potency [2] of the same compound?
**A.** 100 µM (active)

**Q.** And the Potency [3]?
**A.** 89.1 µM (active)

**Q.** And the Potency [4]?
**A.** 23.9 µM (active)

**Q.** What about the Potency [5] of the same compound?
**A.** 39.8 µM (active)

**Q.** Which Potency [1] does the source give for `O=C(C1CC1)N1CCN(c2ccc([N+](=O)[O-])cc2-n2cccc2)CC1` here?
**A.** inactive

**Q.** And the Potency [2]?
**A.** inactive

**Q.** And the activation [3]?
**A.** 4.17% [at 17.1 µM, percent relative to cAMP agonist control]

**Q.** And the Potency [4]?
**A.** inactive

**Q.** What about the activation [5] of the same compound?
**A.** 6.18% [at 30.8 µM]

**Q.** Which results are given for `O=C1N/C(=N/NC(=O)c2cccc3ccccc23)S/C1=C\c1ccccc1OCc1ccccc1`?
**A.** Potency [1]: 3.55 µM (active); Potency [2]: inactive; activation [3]: 0.729% [at 17.1 µM, percent relative to cAMP agonist control]; Potency [4]: inactive; activation [5]: 8.81% [at 30.8 µM]

**Q.** Which Potency [1] does the source give for `COc1ccc(/C=N/N=C2/C(=O)Nc3ccccc32)cc1O` here?
**A.** inactive

**Q.** And the Potency [2]?
**A.** inactive

**Q.** And the activation [3]?
**A.** 6.47% [at 17.1 µM, percent relative to cAMP agonist control]

**Q.** What about the Potency [4] of the same compound?
**A.** inactive

**Q.** And the activation [5]?
**A.** 36.3% [at 30.8 µM]

**Q.** For `CN1/C(=C/C=C/c2n(C)c3cc([N+](=O)[O-])c([N+](=O)[O-])cc3[n+]2C)C(C)(C)c2ccccc21`, which Potency [1] is on record?
**A.** 30.1 µM (active)

**Q.** What about the Potency [2] of the same compound?
**A.** inactive

**Q.** What about the Potency [3] of the same compound?
**A.** inactive

**Q.** What about the Potency [4] of the same compound?
**A.** 42.6 µM (active)

**Q.** And the Potency [5]?
**A.** inactive

**Q.** For `CCn1cc(SCC(=O)NCc2ccc3c(c2)OCO3)c2ccccc21`, which Potency [1] is on record?
**A.** inactive

**Q.** What about the Potency [2] of the same compound?
**A.** inactive

**Q.** And the activation [3]?
**A.** 0% [at 17.1 µM, percent relative to cAMP agonist control]

**Q.** What about the Potency [4] of the same compound?
**A.** inactive

**Q.** What about the activation [5] of the same compound?
**A.** 20.3% [at 30.8 µM]

**Q.** What does the source list for `Cc1cc(Nc2ncc(Cl)cc2Cl)n(-c2ccccc2C)n1`?
**A.** Potency [1]: inactive; Potency [2]: inactive; Potency [3]: inactive; Potency [4]: 16.9 µM (active); Potency [5]: inactive

**Q.** Which results are given for `CC(=O)c1cccc(NC(=O)c2c(-c3ccccc3)c(-c3ccccc3)nn(C)c2=O)c1`?
**A.** Potency [1]: inactive; Potency [2]: inactive; Potency [3]: inactive; Potency [4]: inactive; Potency [5]: inactive

**Q.** Which results are given for `CCCC(=O)N=C1SC2CS(=O)(=O)CC2N1c1ccc(CC)cc1` (centres undefined)?
**A.** Potency [1]: inactive; Potency [2]: inactive; activation [3]: -7.85% [at 17.1 µM, percent relative to cAMP agonist control]; Potency [4]: inactive; activation [5]: -1.33% [at 30.8 µM]

**Q.** For `N#CCOC(=O)[C@H](Cc1c[nH]c2ccccc12)NS(=O)(=O)c1ccc(Cl)cc1`, which Potency [1] is on record?
**A.** 37.9 µM (active)

**Q.** What about the Potency [2] of the same compound?
**A.** inactive

**Q.** What about the Potency [3] of the same compound?
**A.** inactive

**Q.** What about the Potency [4] of the same compound?
**A.** 53.6 µM (active)

**Q.** And the Potency [5]?
**A.** inactive

**Q.** Which Potency [1] does the source give for `O=CN(c1ccccc1)c1ccc2ccccc2c1` here?
**A.** inactive

**Q.** And the Potency [2]?
**A.** inactive

**Q.** And the activation [3]?
**A.** 1.36% [at 17.1 µM, percent relative to cAMP agonist control]

**Q.** And the Potency [4]?
**A.** inactive

**Q.** And the activation [5]?
**A.** 4.55% [at 30.8 µM]

**Q.** Which results are given for `CCC/C=C/c1ccc(CN2C(CC(C)C)C(=O)N(Cc3cn(CCC4OCCO4)nn3)CCS2(=O)=O)cc1` (centres undefined)?
**A.** Potency [1]: 37.9 µM (active); Potency [2]: inactive; Potency [3]: inactive; Potency [4]: 23.9 µM (active); Potency [5]: inactive

**Q.** What does the source list for `CCn1c(O)c(/C=N/N=C/c2ccc(OC)cc2)c2cc(C3=NNC(=O)CC3)ccc21`?
**A.** Potency [1]: inactive; Potency [2]: 89.1 µM (active); Potency [3]: 100 µM (active); Potency [4]: inactive; Potency [5]: inactive

**Q.** Which results are given for `CCC(=O)N1c2ccc(S(=O)(=O)NCCc3ccc(C)cc3)cc2CC1C` (centres undefined)?
**A.** Potency [1]: inactive; Potency [2]: inactive; Potency [3]: inactive; Potency [4]: inactive; Potency [5]: inactive

**Q.** What does the source list for `Cc1ccc(-c2nnc(Nc3ccc4c(c3)nc(C)n4C)c3ccccc23)cc1`?
**A.** Potency [1]: inactive; Potency [2]: inactive; activation [3]: 2.89% [at 17.1 µM, percent relative to cAMP agonist control]; Potency [4]: inactive; activation [5]: 12% [at 30.8 µM]

**Q.** What does the source list for `COC(=O)Cc1c(C)c2ccc(OC(=O)c3ccco3)cc2oc1=O`?
**A.** Potency [1]: inactive; Potency [2]: inactive; activation [3]: 7.89% [at 17.1 µM, percent relative to cAMP agonist control]; Potency [4]: inactive; activation [5]: 4.06% [at 30.8 µM]

**Q.** For `Cc1ccc(S(=O)(=O)N2[C@@H](c3ccccc3)C(C(=O)O)=CC[C@H]2c2ccc(C(C)C)cc2)cc1`, which Potency [1] is on record?
**A.** 75.7 µM (active)

**Q.** What about the Potency [2] of the same compound?
**A.** inactive

**Q.** And the Potency [3]?
**A.** inactive

**Q.** And the Potency [4]?
**A.** inactive

**Q.** And the Potency [5]?
**A.** inactive

**Q.** Which Potency [6] does the source give for `O=C(OCCN1C(=O)c2cccc3c(N4CCOCC4)ccc(c23)C1=O)c1cccc(Cl)c1` here?
**A.** inactive

**Q.** What about the Potency [1] of the same compound?
**A.** inactive

**Q.** And the Potency [2]?
**A.** 89.1 µM (active)

**Q.** And the Potency [3]?
**A.** 100 µM (active)

**Q.** And the Potency [4]?
**A.** 75.7 µM (active)

**Q.** What about the Potency [5] of the same compound?
**A.** 3.16 µM (active)

**Q.** Which Potency [7] does the source give for `O=C(O)c1ccc2c(c1)C(=O)N(c1ccc(/C=C/C(=O)c3ccccc3)cc1)C2=O` here?
**A.** 10.6 µM (active)

**Q.** What about the Potency [8] of the same compound?
**A.** inactive

**Q.** What about the Potency [9] of the same compound?
**A.** inactive

**Q.** What about the Potency [1] of the same compound?
**A.** 39.8 µM (active)

**Q.** What about the Potency [2] of the same compound?
**A.** inactive

**Q.** And the activation [3]?
**A.** 5.43% [at 17.1 µM, percent relative to cAMP agonist control]

**Q.** What about the Potency [4] of the same compound?
**A.** inactive

**Q.** And the activation [5]?
**A.** 8.33% [at 30.8 µM]

**Q.** For `CCC(Sc1nncn1C)C(=O)Nc1nnc(-c2ccc(Cl)cc2)s1` (centres undefined), which Potency [1] is on record?
**A.** inactive

**Q.** What about the Potency [2] of the same compound?
**A.** inactive

**Q.** And the activation [3]?
**A.** 5.37% [at 17.1 µM, percent relative to cAMP agonist control]

**Q.** What about the Potency [4] of the same compound?
**A.** inactive

**Q.** What about the activation [5] of the same compound?
**A.** -0.401% [at 30.8 µM]

**Q.** Which Potency [1] does the source give for `CC1CC1c1ccc(/C=C(\C#N)C(=O)Nc2ccc(Cl)cc2)o1` (centres undefined) here?
**A.** inactive

**Q.** And the Potency [2]?
**A.** inactive

**Q.** What about the Potency [3] of the same compound?
**A.** inactive

**Q.** And the Potency [4]?
**A.** inactive

**Q.** And the Potency [5]?
**A.** inactive

**Q.** For `Cc1ccc(CNC(=O)c2c[nH]n3c(=O)c(Cc4ccc(F)cc4Cl)c(C)nc23)cc1`, which Potency [1] is on record?
**A.** 67.5 µM (active)

**Q.** What about the Potency [2] of the same compound?
**A.** inactive

**Q.** And the Potency [3]?
**A.** inactive

**Q.** And the Potency [4]?
**A.** inactive

**Q.** What about the Potency [5] of the same compound?
**A.** inactive
